Data taken from PubChem BioAssay (EPA / NIEHS).
Active and inactive are the calls of the source. The calls were made as follows: active = hit-call score of the fitted dose curve at least 0.9, where 1 is the maximum; inactive = score below 0.9.

Assays:
[1] = read-out: Interferon-gamma inducible Protein 10 (IP10), CXCL10 (gene 3627); assay: BSK_hDFCGF_IP10: BioMAP Diversity Plus: hDFCGF Assay for Interferon-gamma inducible Protein 10 (IP10) Biomarker Activity (AID 2283053); details: primary human foreskin fibroblasts; actives raise or lower the signal
How it was run: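 Primary human foreskin fibroblasts exposed to chemicals for 24 h. IP-10 measured by ELISA; changes fitted bidirectionally against DMSO baseline.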

[2] = read-out: Urokinase-type plasminogen activator receptor (uPAR), PLAUR (gene 5329); assay: BSK_CASM3C_uPAR: BioMAP Diversity Plus: CASM3C Assay for Urokinase-type plasminogen activator receptor (uPAR) Biomarker Activity (AID 2283054); details: primary human coronary artery smooth muscle cells; actives raise or lower the signal;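 also: cell-surface uPAR protein level quantified by ELISA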
[3] = read-out: Vascular cell adhesion molecule 1 (VCAM1), VCAM1 (gene 7412); assay: BSK_CASM3C_VCAM1: BioMAP Diversity Plus: CASM3C Assay for Vascular cell adhesion molecule 1 (VCAM1) Biomarker Activity (AID 2283055); details: primary human coronary artery smooth muscle cells; actives raise or lower the signal;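 also: VCAM-1 protein level quantified by ELISA on the cells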
[4] = read-out: Collagen III, COL3A1 (gene 1281); assay: BSK_hDFCGF_CollagenIII: BioMAP Diversity Plus: hDFCGF Assay for Collagen III Biomarker Activity (AID 2283056); details: primary human foreskin fibroblasts; actives raise or lower the signal
How it was run: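 Human foreskin fibroblast primary cultures sampled 24 h after dosing; Collagen III quantified by ELISA. Signal fitted bidirectionally against DMSO baseline.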

[5] = read-out: Epidermal growth factor receptor (EGFR), EGFR (gene 1956); assay: BSK_hDFCGF_EGFR: BioMAP Diversity Plus: hDFCGF Assay for Epidermal growth factor receptor (EGFR) Biomarker Activity (AID 2283057); details: primary human foreskin fibroblasts; actives raise or lower the signal
How it was run: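 Primary human foreskin fibroblasts (hDFCGF system), sampled 24 h after dosing; EGFR quantified by ELISA. Bidirectional fit relative to DMSO baseline; SRB total-protein staining in parallel cultures for cytotoxicity.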

[6] = read-out: Interleukin-8 (IL8), CXCL8 (gene 3576); assay: BSK_hDFCGF_IL8: BioMAP Diversity Plus: hDFCGF Assay for Interleukin-8 (IL8) Biomarker Activity (AID 2283058); details: primary human foreskin fibroblasts; actives raise or lower the signal
How it was run: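 Primary human foreskin fibroblasts (hDFCGF system) dosed with chemical; IL-8 measured by ELISA 24 hours later. Bidirectional curve fitting relative to DMSO baseline; cytotoxicity tracked in parallel cultures by SRB total protein staining.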

[7] = BSK_hDFCGF_Proliferation: Cell Proliferation Assessment in the BioMAP Diversity Plus: hDFCGF Assay (AID 2283059); details: primary human foreskin fibroblasts;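 also: curves fitted for both rise and fall of signal versus DMSO baseline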
How it was run: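 Primary human foreskin fibroblasts, sub-confluent; […]; 10% TCA fix, 0.1% SRB stain, A560 total protein. Gain/loss fitted bidirectionally vs DMSO control.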

[8] = read-out: Macrophage colony-stimulating factor (MCSF), CSF1 (gene 1435); assay: BSK_hDFCGF_MCSF: BioMAP Diversity Plus: hDFCGF Assay for Macrophage colony-stimulating factor (MCSF) Biomarker Activity (AID 2283060); details: primary human foreskin fibroblasts; actives raise or lower the signal
How it was run: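 Human foreskin fibroblast primary cultures; M-CSF measured by ELISA 24 hours after chemical dosing. Bidirectional fitting relative to DMSO, with overt cytotoxicity tracked by parallel SRB total-protein staining (0.1% SRB, 10% TCA fixation, 560 nm).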

[9] = BSK_hDFCGF_SRB: Viability Assessment in the BioMAP Diversity Plus: hDFCGF Assay (AID 2283061); details: primary human foreskin fibroblasts;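 also: cells exposed to compound for 24 h before the read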
How it was run: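 Human foreskin fibroblasts in 96-well plates were treated 24 h. Total protein was measured by 0.1% SRB staining after 10% TCA fixation, read at 560 nm. Data were fitted bidirectionally against DMSO.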

[10] = read-out: TIMP metallopeptidase inhibitor 1 (TIMP1), TIMP1 (gene 7076); assay: BSK_hDFCGF_TIMP1: BioMAP Diversity Plus: hDFCGF Assay for TIMP metallopeptidase inhibitor 1 (TIMP1) Biomarker Activity (AID 2283062); details: primary human foreskin fibroblasts; actives raise or lower the signal
How it was run: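 Human foreskin fibroblast primary cultures dosed for 24 h; secreted/surface TIMP-1 quantified by ELISA. Bidirectional curve fitting against DMSO baseline; cytotoxicity tracked in parallel cultures by SRB total-protein staining.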

Structure (SMILES) | outcome [1] | outcome [2] | outcome [3] | outcome [4] | outcome [5] | outcome [6] | outcome [7] | outcome [8] | outcome [9] | outcome [10] | AC50 [1] | AC50 [4] | AC50 [5] | AC50 [7] | AC50 [8] | AC50 [9] | AC50 [10]
CCCCCCCCCCCCc1ccccc1 | inactive | inactive | inactive | inactive | inactive | inactive | inactive | inactive | inactive | inactive |  |  |  |  |  |  | 
CCCCCCc1ccc(O)cc1O |  | inactive | inactive |  |  |  |  |  |  |  | 29.8 µM (active) | 17.5 µM (active) | 20 µM (active) | 19 µM (active) | 28.1 µM (active) | 31.2 µM (active) | 33.2 µM (active)
CC(C)=CCC/C(C)=C\CO | inactive | inactive | inactive | inactive | inactive | inactive |  | inactive | inactive | inactive |  |  |  | 0.171 µM (active) |  |  | 
